One test has as its system HEK293. As to the kind of experiment: Cytotoxic Profiling of Annotated Libraries Using Quantitative High-Throughput Screening (AID 1296008). Conditions: Five cell lines viability, CellTiter-Glo ATP luminescence, 48-72 h; max response: stronger effect = lower value. In short, it runs like this: (§1)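 Cytotoxicity was measured as CellTiter-Glo ATP luminescence, read after 10 min at room temperature. Compound treatment of the cells lasted 48 or 72 hr at 37 degrees Celsius in a qHTS format.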

In test [1] the test system is HaCat. Described as above. Conditions: Five cell lines viability, CellTiter-Glo ATP luminescence, 48-72 h; max response: stronger effect = lower value. The method, boiled down: as §1
(In general: Cellular ATP, detected with luciferase, serves as a proxy for viable cell number.)

Another test concerns KB-3-1. Described as above. Conditions: Five cell lines viability, CellTiter-Glo ATP luminescence, 48-72 h; max response: stronger effect = lower value. In short, it runs like this: as §1
The next test concerns NIH3T3. The test is described as above. The settings on record: Five cell lines viability, CellTiter-Glo ATP luminescence, 48-72 h; max response: stronger effect = lower value. The method, boiled down: as §1
The test system of the next test is MCC-13. As to the kind of experiment: qHTS assay to identify novel small-molecules to repurpose for Merkel cell carcinoma treatment (AID 1296009). The settings on record: MCC and control cell lines, CellTiter-Glo viability, 72 h; series mostly up to 46 µM. The method, boiled down:
(§2)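 72 hr, 37 degree celsius; NPC 8-pt / MIPE 11-pt dose response; compound pinned in DMSO; CellTiter-Glo, 10 min RT, luminescence; normalized to no-cell and DMSO controls.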

The test system of another test is MCC-26. The description is as above. Conditions: MCC and control cell lines, CellTiter-Glo viability, 72 h; series mostly up to 46 µM. The method, boiled down: as §2
Another test relates to MKL-1. The test is described as above. The settings on record: MCC and control cell lines, CellTiter-Glo viability, 72 h; series mostly up to 46 µM. In short, it runs like this: as §2
The next test relates to MKL-2. The test is described as above. The settings on record: MCC and control cell lines, CellTiter-Glo viability, 72 h; series mostly up to 46 µM. The method, boiled down: as §2
In test [2] the test system is HACAT. The description is as above. The settings on record: MCC and control cell lines, CellTiter-Glo viability, 72 h; at 44.8 µM (top of the series) unless noted. In short, it runs like this:
as §2

The structures appear in SMILES notation. “And” between values parts separate entries of the source, which are not always exact repeats. Equal entries are not always repeated. Records with an inconclusive call do not appear. Some compounds were tested as several samples or in several runs, with calls that do not always agree. The source made the active and inactive calls. Calls come from the whole dose curve; as a rule, active = well fitted inhibition curve with a large enough effect; inconclusive = small, poorly fitted or top-dose-only effect; inactive = flat fitted curve, though single readings scatter.
% is set by controls: 0 for no effect and ±100 for the full control effect; potency is the fitted concentration of half-maximal effect.
Note: nearly all actives have a fitted effect of over 60% in size.

Turning to `NC(=O)C1CCCc2c1[nH]c1ccc(Cl)cc21` (stereo not given), the Potency with HEK293 is 5.9 µM (active). Further, the max response with HaCat [1] is -10.7% (inactive); in the test on KB-3-1 it was 2.38% (inactive); in the test with NIH3T3 it was -12.4% (inactive). Moreover, the Potency result in the test with MCC-13, in the test with MCC-26, with MKL-1 and in the test on MKL-2 was “inactive” throughout.
Turning to `CC1(C)Cc2c(-c3ccccc3)c(-c3ccc(Cl)cc3)c(CC(=O)O)n2C1`, the Potency with HEK293 was 14.6 µM (active). Besides, the max response was -5.26% (inactive) and -28.4% (inactive) in the test with HaCat [1]; -7.08% (inactive) with KB-3-1; -5.92% (inactive) with NIH3T3. For the same compound, the Potency entry with MCC-13, in the test on MCC-26, with MKL-1 and in the test with MKL-2 was “inactive” each time.
`CS(=O)(=O)c1cccc(CNc2nc(Nc3ccc4c(c3)CCC(=O)N4)ncc2C(F)(F)F)c1`: the Potency with HEK293 was 18.4 µM (active); in the test with HaCat [1], 14.6 µM (active); with KB-3-1 it was 18.7 µM (active); in the test with NIH3T3, 8.2 µM (active). Besides, the Potency entry in the test with MCC-13, in the test on MCC-26 and in the test on MKL-2 was “inactive” each time.
In the case of `COc1ccccc1-c1cccc(-c2c(O)c3cc(C#N)c(Cl)cc3[nH]c2=O)c1`, the Potency in the test with HEK293 was 3.4 µM (active); in the test with HaCat [1] it was 19.1 µM (active); in the test with NIH3T3, 21.5 µM (active). Moreover, in the test on KB-3-1, the max response is -25.1% (inactive). The Potency result in the test with MCC-13, with MCC-26, in the test with MKL-1 and in the test on MKL-2 was “inactive” throughout.
As to `O=c1ncn2nc(Sc3ccc(F)cc3F)ccc2c1-c1c(Cl)cccc1Cl`, in the test with HEK293, the Potency was 13.2 µM (active). Further, the values for the max response with HaCat [1] and with KB-3-1 were -4.37% (inactive) and -0.339% (inactive), respectively. Moreover, the Potency entry with MCC-13, with MCC-26, in the test with MKL-1 and in the test with MKL-2 was “inactive” each time.
As to `Cc1c(CN2CCN(C(=O)C(C)C)CC2)sc2c(N3CCOCC3)nc(-c3cnc(N)nc3)nc12`, the Potency is 0.187 µM (active) in the test on HEK293; 1.05 µM (active) in the test on HaCat [1]; 0.148 µM (active) in the test with KB-3-1; 0.469 µM (active) in the test on NIH3T3; 0.662 µM (active) with MCC-26.
As to `CCn1c(-c2nonc2N)nc2c(C#CC(C)(C)O)ncc(OC[C@H]3CCCNC3)c21`, the Potency was 0.0469 µM (active) in the test with HEK293 and 9.35 µM (active) in the test on KB-3-1. For the same compound, the compound was called inactive in the test with HaCat [1], in the test on NIH3T3 and in the test on HACAT [2]. Also, the Potency entry in the test on MCC-13, in the test on MKL-1 and in the test with MKL-2 was “inactive” in each case.
Turning to `COc1ccc(CC2=NN3C([C@@H](CCc4ccccc4)[C@@H](C)O)=NC(C)C3C(=O)N2)cc1OC` (stereo not given in full), the max response in the test on HEK293 is -3.77% (inactive); in the test on HaCat [1], -7.5% (inactive); with KB-3-1 it was 9.1% (inactive); in the test with NIH3T3, 0.654% (inactive). The Potency result with MCC-13, in the test with MCC-26, in the test with MKL-1 and in the test on MKL-2 was “inactive” in each case.
In the case of `CS(=O)(=O)c1ccc(C(=O)Nc2ccc(Cl)c(-c3ccccn3)c2)c(Cl)c1`, the max response in the test with HEK293 was -6.21% (inactive); in the test on HaCat [1], -0.0394% (inactive); in the test with KB-3-1, 9.49% (inactive) and -9.43% (inactive); in the test with NIH3T3, -17.3% (inactive) and -11.2% (inactive). In addition, the Potency entry in the test with MCC-13, in the test on MCC-26, in the test with MKL-1 and in the test with MKL-2 was “inactive” in each case.
`Cn1cnc([N+](=O)[O-])c1Sc1ncnc2nc[nH]c12`: the Potency with HEK293 was 10.5 µM (active); with HaCat [1] it was 2.7 µM (active) and 15 µM (active) and 11.8 µM (active); in the test on KB-3-1 it was 2.96 µM (active); with NIH3T3 it was 3.82 µM (active) and 7.5 µM (active) and 5.9 µM (active); in the test with MCC-13, 4.28 µM (active) and 6.68 µM (active); in the test on MKL-1 it was 10.8 µM (active) and inactive. Further, in the test on MKL-2, the Potency was 12.1 µM (active). The Potency entry in the test on MCC-26 is “inactive”.
Regarding `CC(C)OC(=O)C1=CN(C(=O)c2ccc(F)c(F)c2)CC(C)(C)c2c1[nH]c1ccccc21`, the max response is -9.23% (inactive) and -19.6% (inactive) in the test on HEK293; -4.65% (inactive) in the test on HaCat [1]; -6.75% (inactive) and 0.0694% (inactive) in the test on KB-3-1; 3.45% (inactive) and -0.558% (inactive) in the test with NIH3T3. Further, the Potency result with MCC-13, in the test on MKL-1 and with MKL-2 was “inactive” each time.
In the case of `O=C(c1cc(Cc2n[nH]c(=O)c3ccccc23)ccc1F)N1CCN(C(=O)C2CC2)CC1`, the max response with HEK293 is -77.6% (inactive); in the test with HaCat [1] it was -1.1% (inactive); in the test with KB-3-1 it was -21.2% (inactive) and -8.64% (inactive); in the test with NIH3T3 it was -27.5% (inactive) and -49.1% (inactive). The Potency result with MCC-13, with MCC-26 and in the test with MKL-1 was “inactive” throughout.
Consider `CCOC(=O)N1CCC(=C2c3ccc(Cl)cc3CCc3cccnc32)CC1`, for which the Potency in the test with HEK293 is 18.7 µM (active) and 18.8 µM (active). Further, the max response is -16.9% (inactive) and -8.21% (inactive) in the test on HaCat [1]; -21% (inactive) and -12% (inactive) with NIH3T3. Moreover, the result in the test with KB-3-1 was inactive. Moreover, the Potency entry with MCC-13, with MCC-26, in the test with MKL-1 and with MKL-2 was “inactive” throughout.
Consider `CCCn1c(=O)c2[nH]c(C34CC5CC3C[C@@H](C5)C4)nc2n(CCC)c1=O`, for which the max response in the test with HEK293 was -11% (inactive); in the test with HaCat [1] it was 4.8% (inactive); with KB-3-1, 5.05% (inactive); in the test on NIH3T3, -0.656% (inactive). The Potency entry in the test with MCC-13, in the test with MCC-26, in the test on MKL-1 and in the test with MKL-2 was “inactive” each time.

(Values after PubChem BioAssay (NCATS).)
